Our source for the outcome and AC50 values is PubChem BioAssay (EPA / NIEHS).

What is called AC50 is the concentration at which the activity in the assay is half-maximal.

Settings in all cases: mRNA level, 48 h; actives raise or lower the signal
Read-out in experiment [1]: Bcl-2 (BAD) gene, BAD (gene 572)
In words: LTEA_HepaRG_BAD: Life Technologies and Expression Analysis (LTEA) Assay for Bcl-2 (BAD) gene using HepaRG (AID 2283469). The gist of the method: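 HepaRG, 48 h exposure, 8-pt half-log curve from 100 uM in 0.5% DMSO, duplicates. Readout: TaqMan qRT-PCR for BAD mRNA, housekeeping-normalised (ACTB/GAPDH/POLR2A); gain or loss fitted against DMSO baseline.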

Read-out in experiment [2]: Bcl-2 (BAX) gene, BAX (gene 581)
Briefly: LTEA_HepaRG_BAX: Life Technologies and Expression Analysis (LTEA) Assay for Bcl-2 (BAX) gene using HepaRG (AID 2283470). Summed up:
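qRT-PCR read-out of BAX mRNA, normalized to three housekeeping genes, after 48 h chemical exposure of human HepaRG cells in serum-free induction medium; eight-point half-log series, top 100 uM, 0.5% DMSO vehicle; bidirectional fit versus DMSO.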

Read-out in experiment [3]: adenosine kinase (ADK) gene, ADK (gene 132)
In words: LTEA_HepaRG_ADK: Life Technologies and Expression Analysis (LTEA) Assay for adenosine kinase (ADK) gene using HepaRG (AID 2283471). The gist of the method:
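ADK expression quantified by qRT-PCR, normalised to three housekeeping genes, after 48 h exposure of HepaRG cells to eight concentrations (top 100 uM, half-log steps, duplicate, 0.5% DMSO). Up- or down-regulation fitted relative to vehicle.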

Read-out in experiment [4]: Alpha-fetoprotein (AFP) gene, AFP (gene 174)
Briefly: LTEA_HepaRG_AFP: Life Technologies and Expression Analysis (LTEA) Assay for Alpha-fetoprotein (AFP) gene using HepaRG (AID 2283472). Summed up: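 qRT-PCR (Fluidigm TaqMan) readout of AFP transcript, normalized to three housekeeping genes, fitted bidirectionally against 0.5% DMSO baseline. HepaRG cells received chemicals for 48 h in serum-free induction medium, top concentration 100 uM, half-log steps.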

Read-out in experiment [5]: BCL2L11 (gene 10018)
Briefly: LTEA_HepaRG_BCL2L11: Life Technologies and Expression Analysis (LTEA) Assay for Bcl-2 (BCL2L11) gene using HepaRG (AID 2283473). Summed up: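 BCL2L11 transcript levels are measured by Fluidigm qRT-PCR, normalized to three housekeeping genes. HepaRG cultures were plated 48 h, then treated 48 h with test chemical (top 100 uM, half-log, 0.5% DMSO vehicle); curves were fitted bidirectionally against DMSO.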

Read-out in experiment [6]: Apolipoprotein A-V (APOA5) gene, APOA5 (gene 116519)
In words: LTEA_HepaRG_APOA5: Life Technologies and Expression Analysis (LTEA) Assay for Apolipoprotein A-V (APOA5) gene using HepaRG (AID 2283474). The gist of the method:
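APOA5 transcript levels were quantified by qRT-PCR, normalized to three housekeeping genes, after 48 h chemical treatment of HepaRG cells (8 points, 100 uM maximum, half-log steps, 0.5% DMSO). Curves fitted in both directions against vehicle.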

Read-out in experiment [7]: Apoptosis regulator Bcl-2 (Homo sapiens) (UniProt P10415)
Briefly: LTEA_HepaRG_BCL2: Life Technologies and Expression Analysis (LTEA) Assay for Bcl-2 gene using HepaRG (AID 2283475). The gist of the method:
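qRT-PCR read-out (Fluidigm TaqMan) of BCL2 transcript, normalised to three housekeeping genes, after 48 h chemical exposure of HepaRG cells; 8-point half-log series, top 100 uM, 0.5% DMSO vehicle. Gain or loss of signal fitted relative to DMSO baseline.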

Read-out in experiment [8]: Bcl-2 (BID) gene, BID (gene 637)
In words: LTEA_HepaRG_BID: Life Technologies and Expression Analysis (LTEA) Assay for Bcl-2 (BID) gene using HepaRG (AID 2283476). Summed up:
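HepaRG, 48 h exposure, 8-pt half-log series, top 100 uM, 0.5% DMSO vehicle, duplicates. Readout: BID mRNA by TaqMan qRT-PCR; housekeeping-normalized; bidirectional curve fit vs DMSO baseline.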

Read-out in experiment [9]: Caspase-3 (Homo sapiens) (UniProt P42574)
In words: LTEA_HepaRG_CASP3: Life Technologies and Expression Analysis (LTEA) Assay for cysteine-aspartic acid protease (CASP3) using HepaRG (AID 2283477). Summed up: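 Expression of CASP3 was quantified by TaqMan qRT-PCR against three housekeeping genes (ACTB, GAPDH, POLR2A), bidirectionally versus 0.5% DMSO. HepaRG cultures received compounds in duplicate, top 100 uM with half-log steps, for 48 h in serum-free induction medium.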

Read-out in experiment [10]: Cytochrome P450 (CYP24A1), CYP24A1 (gene 1591)
In words: LTEA_HepaRG_CYP24A1: Life Technologies and Expression Analysis (LTEA) Assay for Cytochrome P450 (CYP24A1) using HepaRG (AID 2283478). Summed up:
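mRNA of CYP24A1 quantified by TaqMan qRT-PCR (ACTB/GAPDH/POLR2A normalization) after 48 h chemical exposure of HepaRG cells, top concentration 100 uM, half-log steps, 0.5% DMSO vehicle, duplicates. Curves fitted bidirectionally against DMSO baseline.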

Read-out in experiment [11]: Cytochrome P450 (CYP1A2), CYP1A2 (gene 1544)
Briefly: LTEA_HepaRG_CYP1A2: Life Technologies and Expression Analysis (LTEA) Assay for Cytochrome P450 (CYP1A2) using HepaRG (AID 2283479). Summed up: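 CYP1A2 transcript measured by TaqMan qRT-PCR against three housekeeping genes after 48-hour chemical exposure of HepaRG cells. Eight-point half-log series topping at 100 uM in 0.5% DMSO, duplicates; gain or loss fitted relative to vehicle.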

Read-out in experiment [12]: cysteine-aspartic acid protease (CASP8), CASP8 (gene 841)
In words: LTEA_HepaRG_CASP8: Life Technologies and Expression Analysis (LTEA) Assay for cysteine-aspartic acid protease (CASP8) using HepaRG (AID 2283480). Summed up:
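qRT-PCR readout of CASP8 mRNA, normalized to three housekeeping genes, after 48 h chemical exposure of HepaRG cells; 8-point half-log series, top 100 uM, 0.5% DMSO vehicle. Bidirectional curve fitting against DMSO baseline.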

Read-out in experiment [13]: Cytochrome P450 2C19 (Homo sapiens) (UniProt P33261)
Briefly: LTEA_HepaRG_CYP2C19: Life Technologies and Expression Analysis (LTEA) Assay for CYP2C19 using HepaRG (AID 2283482). Summed up:
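CYP2C19 transcript levels by qRT-PCR, normalized to three housekeeping genes, in HepaRG cells after 48 h chemical exposure. Eight-point half-log series topping at 100 uM, 0.5% DMSO vehicle. Increases and decreases both fitted against DMSO.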

Read-out in experiment [14]: CYP2C8 (gene 1558)
In words: LTEA_HepaRG_CYP2C8: Life Technologies and Expression Analysis (LTEA) Assay for CYP2C8 using HepaRG (AID 2283483). The gist of the method: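 HepaRG (human liver line), 48 h chemical exposure, 8-pt half-log series from 100 uM, 0.5% DMSO vehicle. Readout: CYP2C8 transcript by qRT-PCR, housekeeping-normalized. Bidirectional fit vs DMSO baseline.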

Read-out in experiment [15]: CYP2C9 (gene 1559)
Briefly: LTEA_HepaRG_CYP2C9: Life Technologies and Expression Analysis (LTEA) Assay for CYP2C9 using HepaRG (AID 2283484). The gist of the method: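 HepaRG, 48 h dosing, 8-pt half-log series, top 100 uM, 0.5% DMSO vehicle. Read-out: CYP2C9 transcript by TaqMan qRT-PCR, housekeeping-normalized (ACTB/GAPDH/POLR2A). Gain or loss fitted vs DMSO baseline.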

Read-out in experiment [16]: CYP2E1 (gene 1571)
In words: LTEA_HepaRG_CYP2E1: Life Technologies and Expression Analysis (LTEA) Assay for CYP2E1 using HepaRG (AID 2283485). Summed up: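 CYP2E1 transcript was measured by TaqMan qRT-PCR in human HepaRG cultures after 48 h chemical exposure (top 100 uM, half-log steps, 0.5% DMSO vehicle). Housekeeping-gene normalization; gain or loss fitted relative to DMSO baseline.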

Read-out in experiment [17]: CYP4A11 (gene 1579)
Briefly: LTEA_HepaRG_CYP4A11: Life Technologies and Expression Analysis (LTEA) Assay for CYP4A11 using HepaRG (AID 2283486). Summed up: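 Readout is CYP4A11 transcript level by qRT-PCR, normalized to three housekeeping genes and fitted bidirectionally against 0.5% DMSO. Human HepaRG cells were treated 48 h, in duplicate, with an 8-point half-log series topping at 100 uM.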

Read-out in experiment [18]: Cytochrome P450 3A4 (Homo sapiens) (UniProt P08684)
Briefly: LTEA_HepaRG_CYP3A4: Life Technologies and Expression Analysis (LTEA) Assay for CYP3A4 using HepaRG (AID 2283487). Summed up: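 Differentiated HepaRG cells, plated 48 h, then dosed 48 h in serum-free induction medium with 0.5% DMSO, 8 half-log concentrations up to 100 uM, duplicate. CYP3A4 mRNA by qRT-PCR, normalized to ACTB/GAPDH/POLR2A; bidirectional fit versus DMSO.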

Read-out in experiment [19]: DNA damage-inducible transcript 3 (DDIT3), DDIT3 (gene 1649)
In words: LTEA_HepaRG_DDIT3: Life Technologies and Expression Analysis (LTEA) Assay for DNA damage-inducible transcript 3 (DDIT3) using HepaRG (AID 2283488). Summed up:
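qRT-PCR readout (Fluidigm TaqMan), housekeeping-normalized to ACTB, GAPDH, POLR2A. HepaRG cells, 48 h exposure, 8-point half-log series from 100 uM in 0.5% DMSO, duplicates. Gain or loss of signal fitted against DMSO baseline.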

Read-out in experiment [20]: Cytochrome P450 (CYP2B6), CYP2B6 (gene 1555)
Briefly: LTEA_HepaRG_CYP2B6: Life Technologies and Expression Analysis (LTEA) Assay for Cytochrome P450 (CYP2B6) using HepaRG (AID 2283481). The gist of the method:
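CYP2B6 transcript level quantified by qRT-PCR against three housekeeping genes, fitted bidirectionally relative to DMSO. HepaRG cultures received chemicals for 48 h, 8-point half-log series from 100 uM in 0.5% DMSO, duplicate wells, serum-free induction medium.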

Calls of active or inactive are those of the source. The calls were made as follows: active = hit-call score of the fitted dose curve at least 0.9, where 1 is the maximum; inactive = score below 0.9.

Cytochrome P450 2C19 (Homo sapiens), sequence (P33261 whole entry, looked up): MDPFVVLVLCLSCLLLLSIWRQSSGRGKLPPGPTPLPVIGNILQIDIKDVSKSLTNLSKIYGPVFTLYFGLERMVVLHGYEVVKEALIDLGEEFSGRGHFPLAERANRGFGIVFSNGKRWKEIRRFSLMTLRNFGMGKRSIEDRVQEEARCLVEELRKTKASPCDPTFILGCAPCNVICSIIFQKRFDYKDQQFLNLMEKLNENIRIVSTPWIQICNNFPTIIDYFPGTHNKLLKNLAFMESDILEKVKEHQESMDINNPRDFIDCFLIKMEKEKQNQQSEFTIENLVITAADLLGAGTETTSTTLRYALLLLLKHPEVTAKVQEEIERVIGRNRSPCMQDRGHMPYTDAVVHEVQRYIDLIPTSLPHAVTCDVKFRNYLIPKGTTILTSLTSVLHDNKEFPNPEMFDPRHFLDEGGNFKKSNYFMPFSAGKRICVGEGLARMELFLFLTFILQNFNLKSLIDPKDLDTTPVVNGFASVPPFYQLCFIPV
Cytochrome P450 3A4 (Homo sapiens), sequence (P08684 whole entry, looked up): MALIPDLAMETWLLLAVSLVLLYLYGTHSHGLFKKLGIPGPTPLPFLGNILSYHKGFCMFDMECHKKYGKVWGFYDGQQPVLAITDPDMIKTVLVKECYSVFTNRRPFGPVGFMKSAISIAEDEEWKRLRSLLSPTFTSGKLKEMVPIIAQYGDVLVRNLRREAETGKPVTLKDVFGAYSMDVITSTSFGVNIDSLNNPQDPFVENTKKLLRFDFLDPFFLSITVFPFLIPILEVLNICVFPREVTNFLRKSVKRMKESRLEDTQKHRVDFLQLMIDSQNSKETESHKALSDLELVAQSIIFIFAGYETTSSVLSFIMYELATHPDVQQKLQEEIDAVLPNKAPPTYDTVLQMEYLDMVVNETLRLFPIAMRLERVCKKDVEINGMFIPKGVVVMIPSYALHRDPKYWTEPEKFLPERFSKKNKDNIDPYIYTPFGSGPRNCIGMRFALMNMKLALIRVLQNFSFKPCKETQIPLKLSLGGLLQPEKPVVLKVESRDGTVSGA
Apoptosis regulator Bcl-2 (Homo sapiens), sequence (P10415 whole entry, looked up): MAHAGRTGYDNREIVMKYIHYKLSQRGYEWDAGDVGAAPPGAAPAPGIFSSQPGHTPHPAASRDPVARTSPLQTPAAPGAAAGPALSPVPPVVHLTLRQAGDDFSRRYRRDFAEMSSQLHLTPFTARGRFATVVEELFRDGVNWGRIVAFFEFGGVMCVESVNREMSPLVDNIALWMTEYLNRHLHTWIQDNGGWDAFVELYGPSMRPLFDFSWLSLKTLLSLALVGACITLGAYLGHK
Caspase-3 (Homo sapiens), sequence (P42574 whole entry, looked up): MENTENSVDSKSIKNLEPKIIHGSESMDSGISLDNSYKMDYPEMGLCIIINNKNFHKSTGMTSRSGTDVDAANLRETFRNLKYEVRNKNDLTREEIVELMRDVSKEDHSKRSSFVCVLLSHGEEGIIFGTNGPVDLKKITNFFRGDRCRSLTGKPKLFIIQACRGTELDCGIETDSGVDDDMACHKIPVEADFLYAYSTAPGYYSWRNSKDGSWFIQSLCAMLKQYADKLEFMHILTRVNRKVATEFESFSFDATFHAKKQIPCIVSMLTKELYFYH

As to `Oc1ccc2c(c1)OC[C@@H](N1CCC(O)(c3ccc(F)cc3)CC1)[C@H]2O`, the call in experiment [1], in experiment [2], in experiment [3], in [4], in [5] and in [6] was inactive. For the same compound, the result in experiment [7], in [8], in experiment [9], in [10], in experiment [11] and in experiment [12] was inactive. In addition, the compound was classed as inactive in [13], in [14], in experiment [15], in experiment [16], in [17] and in experiment [18]. Also, the call in experiment [19] was inactive.
Turning to `COc1cc(C=O)ccc1O`, the result in [1], in [2], in experiment [3], in [4], in experiment [5] and in experiment [6] was inactive. Besides, the call in experiment [7], in [8], in experiment [9], in experiment [10], in experiment [11] and in experiment [12] was inactive. Also, the outcome in [20], in experiment [13], in experiment [14], in experiment [15], in experiment [16] and in [17] was inactive. Besides, the call in experiment [18] and in [19] was inactive.
As for `CCCCN(CCCC)CCCC`, the outcome in experiment [1], in [2], in experiment [3], in experiment [4], in [5] and in [6] was inactive. For the same compound, the compound was classed as inactive in experiment [7], in [8], in experiment [9], in experiment [10], in experiment [11] and in [20]. Further, the call in experiment [13], in [14], in [15], in [16], in experiment [17] and in experiment [18] was inactive. Further, the compound was called inactive in [19].
As for `Cc1ccc(C(C)C)c(O)c1`, the compound was called inactive in experiment [1], in experiment [2], in experiment [3], in experiment [4], in experiment [5] and in experiment [6]. Further, the compound was classed as inactive in [7], in experiment [8], in [9], in [10], in [11] and in experiment [20]. Besides, the compound was classed as inactive in experiment [13], in experiment [14], in experiment [15], in [16], in experiment [17] and in experiment [18]. The compound was classed as inactive in experiment [19].
Turning to `OC[C@@H](O)[C@@H](O)[C@H](O)[C@H](O)CO`, the compound was called inactive in experiment [1], in experiment [2], in [3], in experiment [4], in [5] and in experiment [6]. Moreover, the compound was called inactive in experiment [7], in [8], in [9], in [10], in experiment [11] and in [12]. Also, the outcome in experiment [20], in [13], in experiment [14], in [15], in experiment [16] and in experiment [17] was inactive. The result in experiment [18] and in experiment [19] was inactive.
For `CC(C)c1ccc(C(=O)N=C(N)N)cc1S(C)(=O)=O`, the AC50 is 407 nM (active) in experiment [1]; 7390 nM (active) in experiment [2]; 418 nM (active) in [3]; 350 nM (active) in experiment [4]; 397 nM (active) in experiment [5]; 302 nM (active) in experiment [6]. In addition, the AC50 in experiment [7] is 558 nM (active); in experiment [8] it was 367 nM (active); in [9], 383 nM (active); in [11], 452 nM (active); in experiment [12], 409 nM (active); in [20], 464 nM (active). Also, the AC50 in experiment [13] is 13100 nM (active); in experiment [14] it was 578 nM (active); in [17], 297 nM (active); in [18], 9240 nM (active); in experiment [19], 545 nM (active). Besides, the compound was classed as inactive in experiment [10] and in [16].
